The text below walks through data of PubChem BioAssay AID2156 (Johns Hopkins Ion Channel Center, 2009).

In all, about 310,000 compounds went through this assay and about 3,400 (1.1%) were called active. This excerpt belongs to a sample that is enriched for actives. A number with no mark means an inactive call.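 How the source made its calls: active means fluorescence ratio B-score at most minus 3 library SDs, with starting brightness B-score within 2 library SDs (cut at about -5.5 in these data); inactive means the rest, inconclusive results apart.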

In the assay the target is Potassium voltage-gated channel subfamily KQT member 2 (Rattus norvegicus) (UniProt O88943). As to the kind of experiment: KCNQ2 channel blockers in CHO-K1 cells – cell-based, FluxOR thallium flux, B-score, primary screen (AID 2156). To be noted: 20 min, at 10 µM; hits give low values.
Sequence of Potassium voltage-gated channel subfamily KQT member 2 (Rattus norvegicus) (O88943 whole entry, looked up): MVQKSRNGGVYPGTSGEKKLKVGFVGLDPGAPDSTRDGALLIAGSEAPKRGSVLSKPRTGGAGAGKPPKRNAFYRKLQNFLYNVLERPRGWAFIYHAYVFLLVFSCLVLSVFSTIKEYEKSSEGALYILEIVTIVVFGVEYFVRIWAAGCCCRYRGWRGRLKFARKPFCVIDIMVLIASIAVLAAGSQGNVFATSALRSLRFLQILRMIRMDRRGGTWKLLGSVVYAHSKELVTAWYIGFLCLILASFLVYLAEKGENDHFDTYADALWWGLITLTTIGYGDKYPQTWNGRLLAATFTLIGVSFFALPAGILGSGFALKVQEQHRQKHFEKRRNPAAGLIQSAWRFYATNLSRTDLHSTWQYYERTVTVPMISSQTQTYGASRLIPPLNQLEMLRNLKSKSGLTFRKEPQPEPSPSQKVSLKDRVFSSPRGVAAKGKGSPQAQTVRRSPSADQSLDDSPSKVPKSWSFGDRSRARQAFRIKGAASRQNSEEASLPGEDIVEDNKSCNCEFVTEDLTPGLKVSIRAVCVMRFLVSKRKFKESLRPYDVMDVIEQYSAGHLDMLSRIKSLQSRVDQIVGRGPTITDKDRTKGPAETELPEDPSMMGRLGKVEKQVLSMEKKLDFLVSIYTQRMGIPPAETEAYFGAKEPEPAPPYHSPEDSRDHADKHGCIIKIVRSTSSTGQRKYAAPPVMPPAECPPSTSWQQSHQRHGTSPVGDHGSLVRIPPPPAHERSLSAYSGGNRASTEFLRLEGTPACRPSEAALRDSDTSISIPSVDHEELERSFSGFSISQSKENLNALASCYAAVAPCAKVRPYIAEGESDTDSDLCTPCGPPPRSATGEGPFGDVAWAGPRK
Consider `COc1ccccc1C(=O)Nc1ccc(Nc2ccccc2)cc1`, for which the B-score result is “inactive”.
For `CCS(=O)(=O)c1cc([N+](=O)[O-])c(Sc2ccccc2N)s1` the value was “inactive”.
For `C=CCOC(=O)C1=C(C)OC(N)=C(C#N)C1c1ccc(F)cc1` (stereo not given) the value was “inactive”; for `CCOc1ccc(NC(=O)N(CCC(C)C)C(C)c2ccco2)cc1` (stereo not given), -2.46; for `Cc1cc(C)c2[nH]c(=O)c(C(c3nnnn3Cc3ccc4c(c3)OCO4)N3CCCC3)cc2c1` (stereo not given), -6.38 (active).
For `COc1ccc(CCNC(=S)N2CCN(S(=O)(=O)c3ccc(F)cc3)CC2)cc1` the value was -0.54.
In the case of `COc1ccc(C)cc1NC(=O)C(Sc1ccccc1)c1ccccc1` (stereo not given), the B-score is -2.05.
Take `Cc1ccc(S(=O)(=O)N2CCN(C(=O)Cc3sc(C)nc3-c3ccc(F)cc3)CC2)c(C)c1`: the B-score was -0.7.
For `Cc1sc2nc(SCC(N)=O)n(C)c(=O)c2c1C` the value was -0.14; for `Cc1c(NC(=O)C(C)OC(=O)c2c3c(nc4ccccc24)CCC(C)C3)c(=O)n(-c2ccccc2)n1C` (stereo not given), “inactive”.
In the case of `O=C(c1cc(-c2ccc(Cl)s2)nc2ccccc12)N1CCOCC1`, the B-score is -6 (active).
For `COc1ccc(NC(=O)c2cc(-c3cc(OC)c(OC)c(OC)c3)nc3ccccc23)c(OC)c1`, the B-score is -5.97 (active).
For `Cc1cc(Cl)c2oc(C(=O)N3CCC(O)(c4ccccc4)CC3)c(C)c2c1` the value was -2.12.
For `COc1ccc(N2CCN(S(=O)(=O)c3cc4c5c(c3)C(C)C(=O)N5CCC4)CC2)cc1` (stereo not given) the value was “inactive”; for `CCOc1ccc(N(CC(=O)NCC2CCCO2)S(=O)(=O)c2ccc(C)cc2)cc1` (stereo not given), -0.74.
Take `O=C(Nc1cn(-c2ccccc2)nc1-c1ccccc1)c1ccccc1`: the B-score is -2.94.
The figure for `CCOc1ccc(NS(=O)(=O)c2ccc(C(=O)NCC(c3ccccc3OC)N3CCCC3)cc2)cc1` (stereo not given) is -1.58; for `O=C1Nc2cc(C(=O)N3CCC(N4CCCCC4)CC3)ccc2S/C1=C\c1ccccc1` it is -6.65 (active); for `Brc1cnc2ccccc2c1N1CCCCC1` it is “inactive”.
The entry for `COc1cc(C(=O)NCC(=O)NCCSc2ccc(Br)cc2)cc(OC)c1OC` is “inactive”; for `O=C(CN1CCN(C2CCCCC2)CC1)Nc1ccccc1N1CCCCC1` it is “inactive”; for `CN1C(C(=O)NCC2CC2)CC2Cn3c(nc4ccccc43)C21` (stereo not given) it is “inactive”.
On to `CC(C)CC(N=C1NC(C)(C)Cc2ccccc21)C(=O)O` (stereo not given), for which the B-score is -0.08.
For `O=C(Nc1cccc(Cl)c1N1CCOCC1)c1ccc2c(c1)OCCO2` the value was -6.48 (active); for `COc1ccc(S(=O)(=O)NCCCc2ccccc2)cc1`, “inactive”.
